From PubChem BioAssay AID743330 (NMMLSC, 2014)
The source made the active and inactive calls. How the calls were made is not given here.

Test system: Rab7
Assay: fluorescent GTP concentration effect on GTPase potency – biochemical, four GTPases, bead flow cytometry, mechanism study, profiling panel (AID 743330)
Conditions: bead-based flow cytometry, fluorescent GTP binding to GTPases

Structure (SMILES) | EC50
CCC1(C)Cc2c(sc(NC(=S)NC(=O)c3ccccc3)c2C(=O)O)CO1 (configuration not stated) | 7 nM (active)
CC1(C)Cc2c(sc(NC(=S)NC(=O)c3ccc(F)cc3)c2C(=O)O)CO1 | 33 nM (active)
